Composite z-score and z-score data for eight compounds are collected here from PubChem BioAssay.

Each structure is given as a SMILES string. Activity calls are given as the source filed them. Unless noted, no rule for the calls is given here.

Assay [1] has as its system Wnt5a (protein binding on small-molecule microarray). In words: small molecules binding Wnt5a protein – biophysical, small-molecule microarray, 635/667 nm fluorescence, primary screen (AID 1142).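 Also: fluorescence read at 667 nm with signal to noise per printed feature.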 To be noted: 635 nm fluorescence, higher = more signal.
Assay [2] in a line: ATP-based viability of Huh7 replicon cells – cell-based, CellTiter-Glo luminescence, basal, 48 h, cytotoxicity control for HCV replication inhibitor project, primary screen (AID 1143).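 Also: Huh7 hepatoma cells carrying a hepatitis C replication reporter with no stimulus; test concentration not given here.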 To be noted: higher = more signal, called active from +8 up or from −8 down.
The nature of assay [3]: Pseudomonas biofilm growth suppression – PAO1 strain, BacTiter-Glo luminescence, LB-PBS, primary screen (AID 1144). To be noted: P. aeruginosa PAO1 biofilm, 12 h, higher = more signal.
Assay [4] can be described thus: basal CRE-LacZ reporter activity in PC12 – cell-based, unstimulated, primary screen (AID 1145). Conditions: no forskolin, luminescence, 4.5 h, higher = more signal, called active from +8 up or from −8 down.
Assay [5] can be described thus: forskolin-driven CRE-LacZ activity in PC12 – cell-based, CRE-LacZ reporter, forskolin-stimulated, primary screen (AID 1146).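 Also: PC12 cells with 6xCRE LacZ reporter stimulated by forskolin 10 µM; beta-galactosidase reporter signal reflecting CREB driven transcription.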 Conditions: luminescence, 4.5 h, higher = more signal, called active from +8 up or from −8 down.
In assay [6] the target is Streptavidin (Streptomyces avidinii) (UniProt P22629). In words: compounds binding control protein streptavidin – biophysical, small-molecule microarray, 635/667 nm fluorescence, artefact control for SMM compound annotation, primary screen (AID 1147).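 Also: signal reflects streptavidin binding to arrayed compounds as a control protein.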 Conditions: higher = more signal.
The nature of assay [7]: probe aInhba binding on compound microarray – biochemical, small-molecule microarray, 635/667 nm fluorescence, primary screen (AID 1148).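 Also: score merges 667nm spot fluorescence with signal-to-noise for antibody binding to printed compounds.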 Conditions: higher = more signal.
For assay [8], the target named is Torsin-1A (Homo sapiens) (UniProt O14656). Kind of assay: TOR1A wild-type binding on microarray – cell lysate, small-molecule microarray, lysate, 635/667 nm, primary screen (AID 1149). To be noted: COS7 hTOR1A-WT lysate, 635 nm fluorescence, higher = more signal.
For assay [9] the target is unchanged. Kind of assay: torsin A mutant lysate binding on microarrays – cell lysate, small-molecule microarray, COS7 lysate, 635/667 nm fluorescence, primary screen (AID 1150).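 Also: score pools 667 nm emission and signal to noise measuring lysate protein binding.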 To be noted: COS7 hTOR1A mutant lysate, 635 nm fluorescence, higher = more signal.
The subject of assay [10] is Sonic hedgehog protein (Shh). Kind of assay: Sonic hedgehog microarray binding compounds – biochemical, small-molecule microarray, 635/667 nm fluorescence, primary screen (AID 1151).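 Also: Shh protein binding to compounds spotted on small-molecule microarray slides; score combines spot fluorescence intensity with signal-to-noise across triplicate slides.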 To be noted: 635 nm fluorescence, higher = more signal.
A short description of assay [11]: optical density shifts of acrAB sulA E. coli – strain DRC41, OD650, 48 h, E. coli filamentation inducer project, primary screen (AID 1152).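 Also: E. coli MC1000 strain DRC41 lacking acrAB efflux pump and sulA.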 Conditions: higher = more signal, called active from +8 up or from −8 down.
Assay [12] in a line: probe aLefty1 binding on compound microarray – biochemical, small-molecule microarray, 635/667 nm fluorescence, primary screen (AID 1153).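 Also: score merges spot fluorescence with signal-to-noise ratio from the scanned slide images.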 To be noted: higher = more signal.
Assay [13] can be described thus: plasmodial surface anion channel blockers, osmotic lysis – cell-based, P. falciparum Indochina, OD700, 1 h, primary screen (AID 1154). Conditions: P. falciparum Indochina infected RBC osmotic lysis, higher = more signal, called active from +8 up or from −8 down.
Assay [14] can be described thus: plasmodial surface anion channel blockers, osmotic lysis – cell-based, P. falciparum Indochina, OD700, 2 h, primary screen (AID 1155).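 Also: lysis reports solute entry through the parasite surface anion channel PSAC.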 To be noted: P. falciparum Indochina infected erythrocytes, higher = more signal, called active from +8 up or from −8 down.
Assay [15] is described as follows: changes in parasitized red cell lysis, either direction – P. falciparum Indochina, OD700, 3 h, PSAC antagonist project, primary screen (AID 1156). Conditions: P. falciparum-infected erythrocytes, osmotic lysis, higher = more signal, called active from +8 up or from −8 down.
Assay [16] can be described thus: plasmodial surface anion channel blockers, osmotic lysis – cell-based, P. falciparum Indochina, OD700, 18 h, primary screen (AID 1157). To be noted: P. falciparum Indochina infected erythrocytes, osmotic lysis OD700, 18 h; higher = more signal, called active from +8 up or from −8 down.
Assay [17] can be described thus: S6 kinase pathway phospho-S6 level changes – cell-based, A549, cytoblot, luminescence, serum-stimulated, primary screen (AID 1158).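 Also: serum-stimulated A549 lung adenocarcinoma cells; signal is phosphorylated S6 detected by cytoblot immunostaining with HRP secondary.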 Conditions: 5 h, higher = more signal.
Assay [18] has as its target NADPH oxidase 2 (Homo sapiens) (UniProt P04839). Kind of assay: compounds shifting NOX2 Amplex Red fluorescence – cell-based, HEK293-NOX2, PMA-stimulated, NOX inhibitor project, primary screen (AID 1159). Also: test concentration not given here. Conditions: 45 min, higher = more signal, called active from +8 up or from −8 down.
The target of assay [19] is NADPH oxidase 4 (Homo sapiens) (UniProt Q9NPH5). In words: compounds shifting NOX4 Amplex Red fluorescence – cell-based, HEK293-NOX4, tetracycline-induced, NOX inhibitor project, primary screen (AID 1160). To be noted: HEK293-NOX4, Amplex Red H2O2 fluorescence, 45 min; higher = more signal, called active from +8 up or from −8 down.
Assay [20] concerns the target NADPH oxidase 5 (Homo sapiens) (UniProt Q96PH1). In words: compounds shifting NOX5 Amplex Red fluorescence – cell-based, HEK293-NOX5, NOX inhibitor project, primary screen (AID 1161). Conditions: HEK293-NOX5, ionomycin, 45 min, higher = more signal.

Streptavidin (Streptomyces avidinii), sequence (P22629 whole entry, looked up): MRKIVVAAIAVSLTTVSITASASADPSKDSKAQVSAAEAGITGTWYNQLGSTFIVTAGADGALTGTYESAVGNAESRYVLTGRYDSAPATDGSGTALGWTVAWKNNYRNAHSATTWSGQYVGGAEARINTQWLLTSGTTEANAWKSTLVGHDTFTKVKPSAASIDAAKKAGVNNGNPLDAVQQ
Torsin-1A (Homo sapiens), sequence (O14656 whole entry, looked up): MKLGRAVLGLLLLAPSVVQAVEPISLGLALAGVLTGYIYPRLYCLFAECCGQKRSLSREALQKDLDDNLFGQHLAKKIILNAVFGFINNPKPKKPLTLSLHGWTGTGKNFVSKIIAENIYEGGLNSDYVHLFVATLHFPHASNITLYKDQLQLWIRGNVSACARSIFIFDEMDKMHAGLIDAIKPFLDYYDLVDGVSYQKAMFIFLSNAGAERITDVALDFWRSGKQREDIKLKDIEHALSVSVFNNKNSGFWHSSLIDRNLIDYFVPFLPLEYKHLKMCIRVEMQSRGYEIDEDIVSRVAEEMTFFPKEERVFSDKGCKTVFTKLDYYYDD
NADPH oxidase 2 (Homo sapiens), sequence (P04839 whole entry, looked up): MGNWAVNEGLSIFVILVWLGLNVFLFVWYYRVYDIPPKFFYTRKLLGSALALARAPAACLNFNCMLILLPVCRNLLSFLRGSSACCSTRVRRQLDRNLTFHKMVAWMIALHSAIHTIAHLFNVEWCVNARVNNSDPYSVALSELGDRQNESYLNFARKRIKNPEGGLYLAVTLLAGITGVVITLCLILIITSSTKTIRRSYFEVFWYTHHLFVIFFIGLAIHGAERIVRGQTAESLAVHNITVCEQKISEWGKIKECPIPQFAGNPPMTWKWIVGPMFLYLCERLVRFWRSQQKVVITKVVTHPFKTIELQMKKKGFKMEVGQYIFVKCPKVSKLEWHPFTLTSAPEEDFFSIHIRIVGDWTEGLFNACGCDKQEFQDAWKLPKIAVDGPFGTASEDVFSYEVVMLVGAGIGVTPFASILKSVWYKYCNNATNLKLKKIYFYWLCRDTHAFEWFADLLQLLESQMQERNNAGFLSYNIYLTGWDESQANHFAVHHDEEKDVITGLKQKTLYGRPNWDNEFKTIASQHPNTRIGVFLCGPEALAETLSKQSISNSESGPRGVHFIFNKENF
NADPH oxidase 4 (Homo sapiens), sequence (Q9NPH5 whole entry, looked up): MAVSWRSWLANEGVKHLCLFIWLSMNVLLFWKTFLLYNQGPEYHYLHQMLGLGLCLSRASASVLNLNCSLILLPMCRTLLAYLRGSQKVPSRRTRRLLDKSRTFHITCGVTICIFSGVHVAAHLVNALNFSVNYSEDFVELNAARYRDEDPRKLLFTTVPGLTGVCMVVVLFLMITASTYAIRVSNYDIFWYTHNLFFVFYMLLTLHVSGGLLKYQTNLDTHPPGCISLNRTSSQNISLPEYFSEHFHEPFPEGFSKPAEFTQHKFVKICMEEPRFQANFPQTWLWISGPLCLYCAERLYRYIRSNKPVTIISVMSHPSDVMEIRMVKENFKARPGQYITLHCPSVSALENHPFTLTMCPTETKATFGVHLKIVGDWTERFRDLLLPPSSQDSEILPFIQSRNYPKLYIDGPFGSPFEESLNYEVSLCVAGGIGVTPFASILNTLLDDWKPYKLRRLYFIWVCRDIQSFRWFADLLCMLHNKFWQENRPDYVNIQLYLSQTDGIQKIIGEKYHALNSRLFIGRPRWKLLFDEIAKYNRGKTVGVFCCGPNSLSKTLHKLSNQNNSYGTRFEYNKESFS
NADPH oxidase 5 (Homo sapiens), sequence (Q96PH1 whole entry, looked up): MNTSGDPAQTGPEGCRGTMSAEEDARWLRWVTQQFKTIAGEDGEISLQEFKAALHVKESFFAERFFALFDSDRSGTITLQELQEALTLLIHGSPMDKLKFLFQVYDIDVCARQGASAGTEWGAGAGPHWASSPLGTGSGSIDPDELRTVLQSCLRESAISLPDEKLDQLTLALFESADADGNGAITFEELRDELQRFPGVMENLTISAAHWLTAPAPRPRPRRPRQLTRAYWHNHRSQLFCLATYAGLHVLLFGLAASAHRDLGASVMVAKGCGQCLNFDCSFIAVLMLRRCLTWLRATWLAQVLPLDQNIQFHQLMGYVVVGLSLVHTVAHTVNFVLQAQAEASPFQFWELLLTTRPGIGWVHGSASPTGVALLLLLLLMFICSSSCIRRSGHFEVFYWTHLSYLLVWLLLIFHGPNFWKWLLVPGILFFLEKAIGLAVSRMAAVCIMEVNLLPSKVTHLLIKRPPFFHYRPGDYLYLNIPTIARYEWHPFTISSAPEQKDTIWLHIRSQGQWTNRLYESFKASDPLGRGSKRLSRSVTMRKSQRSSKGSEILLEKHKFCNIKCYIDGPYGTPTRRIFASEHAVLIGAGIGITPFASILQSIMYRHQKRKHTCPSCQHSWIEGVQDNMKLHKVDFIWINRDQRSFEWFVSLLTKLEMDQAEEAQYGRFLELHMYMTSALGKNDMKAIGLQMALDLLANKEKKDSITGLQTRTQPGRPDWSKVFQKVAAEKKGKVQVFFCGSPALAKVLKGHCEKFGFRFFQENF

In the case of `C[C@@H](c1ccccc1)N1C(=O)[C@H]2[C@H]3[C@H](O)C=CC(=O)[C@@H]3CC[C@H]2C1=O`, the composite z-score in assay [1] was -0.143; in [6], 0.831; in [7], 0.0422; in assay [8], 0.445; in assay [9] it was 0.0746; in assay [10], 0.593. In [12], the composite z-score was -0.193. For the same compound, the z-score in assay [2] is -1.8 (inactive); in [3], 0.715 (inactive); in [4], 0.247 (inactive); in [5] it was -0.323 (inactive); in [11], -0.0347 (inactive); in assay [13], -0.352 (inactive). Also, the z-score in assay [14] was 0.101 (inactive); in [15], -0.555 (inactive); in assay [16] it was -0.284 (inactive); in assay [17], 0.674; in assay [18] it was 1.56 (inactive); in [19], -0.0276 (inactive). In addition, the z-score in [20] was -0.276.
With `C[C@@H]1CC[C@H]2C(=O)O[C@H](COc3ccc(C(C)(C)C)cc3)CN2[C@H]1c1ccc(Br)cc1`, the composite z-score is -0.131 in assay [1]; 0.102 in [6]; -0.17 in [7]; -0.175 in [8]; -0.142 in assay [9]; 0.348 in [10]. Further, the composite z-score in assay [12] was -0.279. Moreover, the z-score in [2] was -0.443 (inactive); in assay [3], -0.301 (inactive); in [4], 0.262 (inactive); in [5] it was 0.203 (inactive); in assay [11], -0.425 (inactive); in assay [13], 0.813 (inactive). Further, the z-score in assay [14] was 0.538 (inactive); in [15], -0.082 (inactive); in assay [16] it was 0.343 (inactive); in assay [17], -0.53; in assay [18] it was 0.0709 (inactive); in [19], -1.99 (inactive). In assay [20], the z-score was determined as 0.568.
As to `CC(C)[C@@H](OCc1ccccc1)[C@H](C)C=NOC[C@@H](C)[C@H](OCc1ccccc1)C(C)C`, the composite z-score was 0.187 in [1]; 0.118 in [6]; -0.128 in assay [7]; 0.256 in assay [8]; 0.204 in assay [9]; 0.256 in [10]. In [12], this compound yielded a composite z-score of 0.233. The z-score in assay [2] was 0.459 (inactive); in assay [3], 0.627 (inactive); in [4], 0.471 (inactive); in assay [5], -0.144 (inactive); in assay [11], 0.52 (inactive); in assay [13] it was 0.641 (inactive). For the same compound, the z-score in [14] was 0.369 (inactive); in [15] it was -0.423 (inactive); in assay [16], -0.222 (inactive); in assay [17], -0.591; in assay [18], -0.537 (inactive); in [19], -0.184 (inactive). Besides, in assay [20], the z-score is -0.948.
Consider `CO[C@H]1O[C@H](CO)[C@@H](OC(=O)Nc2ccc3c(c2)OCO3)[C@H](OC(=O)Nc2ccccc2-c2ccccc2)[C@@H]1OC(=O)Nc1ccccc1-c1ccccc1`, for which the composite z-score was found to be 0.492 in assay [1]; 1.08 in [6]; 0.124 in assay [7]; 0.957 in assay [8]; 1.17 in assay [9]; 0.672 in assay [10]. Moreover, the composite z-score in assay [12] stood at 0.298. Further, the z-score was -3.03 (inactive) in [2]; -0.176 (inactive) in [3]; 0.54 (inactive) in assay [4]; -0.528 (inactive) in assay [5]; 0.181 (inactive) in assay [11]; 2.44 (inactive) in assay [13]. For the same compound, the z-score in [14] is 1.7 (inactive); in assay [15] it was 0.433 (inactive); in [16], 1.14 (inactive); in [17], -0.0879; in assay [18], 2.75 (inactive); in assay [19], -0.0563 (inactive). In addition, the z-score in assay [20] was -0.303.
On to `CC(=O)OC[C@H]1O[C@H](CCON=C(C)CCN2CCc3nc(-c4ccccc4)c(-c4ccccc4)cc3C2)C=C[C@@H]1OC(C)=O`, for which the composite z-score in assay [1] was -0.192; in assay [6], 0.316; in assay [7], 0.156; in assay [8], 0.0622; in assay [9] it was 0.407; in [10] it was 0.287. Also, the composite z-score in [12] is 0.0446. Further, the z-score in assay [2] is -1.04 (inactive); in [3] it was 0.23 (inactive); in assay [4], 4.88 (inactive); in [5], 0.0929 (inactive); in assay [11], -0.132 (inactive); in [13] it was 2.65 (inactive). For the same compound, the z-score was 0.452 (inactive) in assay [14]; 0.676 (inactive) in assay [15]; 0.148 (inactive) in [16]; -0.166 in assay [17]; -2.87 (inactive) in assay [18]; -0.455 (inactive) in assay [19]. The z-score in assay [20] is -2.78.
`CCOC(=O)CCN1C(=O)[C@H]2[C@H]3[C@H](O)[C@H](O)CC(=NOC[C@@H](O)COCc4ccco4)[C@@H]3CC[C@H]2C1=O`: the composite z-score was -0.0579 in assay [1]; 0.663 in assay [6]; -0.197 in assay [7]; 0.584 in assay [8]; -0.0032 in assay [9]; -0.825 in [10]. For the same compound, the composite z-score in assay [12] was found to be 0.0861. Moreover, the z-score in assay [2] was -0.632 (inactive); in [3], -0.35 (inactive); in assay [4], 0.251 (inactive); in assay [5], 0.069 (inactive); in assay [11], 0.401 (inactive); in [13], 3.93 (inactive). The z-score in assay [14] is 0.63 (inactive); in assay [15] it was -0.403 (inactive); in assay [16], 0.403 (inactive); in assay [17], -0.426; in assay [18] it was 0.48 (inactive); in [19] it was 0.771 (inactive). Also, in assay [20], the z-score amounted to 0.6.
Take `CCOC(=O)[C@H](Cc1ccccc1)NC(=O)CCC1CC(OC(=O)NCc2ccc3c(c2)OCO3)CC2(CCCC(COC(=O)NCC3CCCCC3)O2)O1` (stereo not given in full): the composite z-score is 0.0472 in assay [1]; 0.592 in [6]; -0.0289 in assay [7]; -0.407 in assay [8]; 0.538 in [9]; 1.36 in assay [10]. For the same compound, the composite z-score in assay [12] came to 0.171. The z-score in assay [2] is -0.734 (inactive); in assay [3], -0.0126 (inactive); in assay [4], -0.613 (inactive); in assay [5], -0.177 (inactive); in [11], -0.251 (inactive); in assay [13], 0.732 (inactive). Besides, the z-score was 0.45 (inactive) in [14]; -0.235 (inactive) in [15]; 0.297 (inactive) in assay [16]; 0.236 in assay [17]; 1.51 (inactive) in assay [18]; 0.737 (inactive) in [19]. For the same compound, the z-score in [20] stood at 0.909.
On to `CO[C@H]1COC(=O)[C@H](C)COC(=O)CC=C[C@@H](C)[C@H](OC)COC(=O)CC=C[C@@H]1C`, for which the composite z-score was 0.185 in [1]; -0.436 in [6]; -0.128 in [7]; 1.03 in assay [8]; 0.666 in [9]; 1.55 in [10]. In assay [12], this compound showed a composite z-score of -0.196. Besides, the z-score in assay [2] is -0.0182 (inactive); in assay [3], -0.272 (inactive); in assay [4], -0.474 (inactive); in assay [5], 0.592 (inactive); in assay [11] it was 0.738 (inactive); in assay [13], -0.654 (inactive). In addition, the z-score was -0.285 (inactive) in assay [14]; -0.654 (inactive) in assay [15]; -0.188 (inactive) in [16]; 0.648 in assay [17]; -0.347 (inactive) in [18]; 0.0281 (inactive) in [19]. In addition, the z-score in assay [20] was determined as 0.625.
